“And” between values parts separate entries of the source, which are not always exact repeats. Equal entries are not always repeated. Among all 5,500 compounds or so, about 2,000 (36%) were called active. Inconclusive results (about 18%) are left out. Cut-off read from the data, not from the text of the source: active = normalized growth mostly below about 0.91 (no sharp cut-off); inconclusive = no clear call, values can overlap the other calls; inactive = mostly above about 0.92. The list shows a part of the results.
Assay: chemical genetic growth profiling, strain panel (AID 1159580);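 note: tested at 20 µM; growth read once vehicle control cultures reached saturation at 30 °C; 1 = growth at the plate median or of vehicle wells; lower values mean less growth of the strain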
Settings: S. cerevisiae deletion strains, growth OD

Measured: normalized growth

CCCCC1C(=O)N(c2ccccc2)N(c2ccccc2)C1=O
inactive: locus YAL013W, strain DEP1, hits give low values 0.971 and 0.998 | locus YAL021C, strain ccr4, hits give low values 0.999 | locus YAL026C, strain drs2, hits give low values 0.982 | locus YAL030W, strain snc1, hits give low values 0.987 | locus YAL040C, strain CLN3, hits give low values 0.963 | locus YBL061C, strain skt5, hits give low values 0.997 | locus YBR009C, strain hhf1, hits give low values 1.01 | locus YBR021W, strain FUR4, hits give low values 1.01 | locus YBR023C, strain chs3, hits give low values 0.998 | locus YBR171W, strain sec66, hits give low values 0.977 | locus YBR229C, strain ROT2, hits give low values 0.983 | locus YBR231C, strain swc5, hits give low values 1 | locus YBR279W, strain paf1, hits give low values 1.02 | locus YCL011C, strain gbp2, hits give low values 1 | locus YCL016C, strain dcc1, hits give low values 1 | locus YCL029C, strain bik1, hits give low values 1.01 | locus YCL061C, strain MRC1 (second series), hits give low values 0.998 | locus YCL061C, strain MRC1, hits give low values 0.983 | locus YCL069W, strain vba3, hits give low values 0.999 | locus YCR088W, strain abp1, hits give low values 0.985 | locus YDL005C, strain med2, hits give low values 1 | locus YDL035C, strain GPR1, hits give low values 0.989 | locus YDL040C, strain nat1, hits give low values 0.99 | locus YDL074C, strain BRE1, hits give low values 1.02 | locus YDL101C, strain DUN1, hits give low values 1.01 | locus YDL134C, strain PPH21, hits give low values 0.986 | locus YDL185W, strain tfp1, hits give low values 0.994 | locus YDL192W, strain arf1, hits give low values 0.988 | locus YDR001C, strain nth1, hits give low values 0.984 | locus YDR069C, strain doa4, hits give low values 0.982 | locus YDR101C, strain arx1, hits give low values 1.01 | locus YDR137W, strain rgp1, hits give low values 0.915 | locus YDR150W, strain NUM1, hits give low values 0.99 and 0.997 | locus YDR159W, strain sac3, hits give low values 0.972 | locus YDR162C, strain NBP2, hits give low values 0.976 | locus YDR195W, strain ref2 0.992 | locus YDR297W, strain sur2, hits give low values 0.989 | locus YDR318W, strain mcm21, hits give low values 1.01 | locus YDR334W, strain swr1, hits give low values 0.994 | locus YDR335W, strain msn5, hits give low values 0.997 | locus YDR363W, strain ESC2, hits give low values 1.03 | locus YDR388W, hits give low values 1 | locus YDR392W, strain spt3, hits give low values 0.969 | locus YDR502C, strain sam2, hits give low values 0.986 | locus YEL003W, strain gim4, hits give low values 1 | locus YEL037C, strain rad23, hits give low values 0.991 | locus YEL061C, strain CIN8 (second series), hits give low values 0.983 | locus YEL061C, strain CIN8, hits give low values 0.981 | locus YER002W, strain NOP16, hits give low values 0.974 | locus YER015W, strain faa2, hits give low values 0.998 | locus YER016W, strain bim1, hits give low values 0.99 | locus YER110C, hits give low values 0.993 | locus YER111C, strain swi4, hits give low values 0.979 | locus YER155C, strain BEM2 (second series), hits give low values 1.03 | locus YER155C, strain BEM2, hits give low values 1.01 | locus YER167W, strain BCK2, hits give low values 0.987 | locus YFR010W, strain ubp6, hits give low values 0.991 | locus YGL078C, strain dbp3, hits give low values 1.01 | locus YGL086W, strain mad1, hits give low values 0.963 | locus YGL167C, strain pmr1, hits give low values 0.977 | locus YGL173C, strain kem1, hits give low values 0.983 | locus YGL227W, strain vid30, hits give low values 1 | locus YGL240W, strain doc1, hits give low values 1.01 | locus YGL248W, strain PDE1, hits give low values 0.991 | locus YGL253W, strain hxk2, hits give low values 0.994 | locus YGR078C, strain PAC10, hits give low values 1.02 and 0.981 | locus YGR135W, strain pre9, hits give low values 0.994 | locus YGR229C, strain SMI1, hits give low values 0.983 and 1 | locus YGR252W, strain gcn5, hits give low values 0.922 | locus YHR013C, strain ard1, hits give low values 0.992 | locus YHR027C, strain rpn1, hits give low values 0.99 | locus YHR030C, strain SLT2, hits give low values 0.992 and 0.937 | locus YHR079C, strain IRE1 (second series), hits give low values 1 | locus YHR079C, strain IRE1, hits give low values 0.917 | locus YHR094C, strain hxt1, hits give low values 0.991 | locus YHR129C, strain ARP1, hits give low values 0.994 | locus YHR142W, strain chs7, hits give low values 1.03 | locus YHR200W, strain rpn10, hits give low values 1 | locus YIL066C, strain RNR3, hits give low values 0.991 | locus YIL073C, strain SPO22, hits give low values 1.01 | locus YIL125W, strain kgd1, hits give low values 0.98 | locus YIR030C, strain dcg1, hits give low values 0.993 | locus YJL092W, strain hpr5, hits give low values 0.985 | locus YJL095W, strain BCK1 (second series), hits give low values 0.996 | locus YJL095W, strain BCK1, hits give low values 1.03 and 0.938 | locus YJL115W, strain asf1, hits give low values 0.99 | locus YJL129C, strain trk1, hits give low values 0.999 | locus YJL134W, strain LCB3, hits give low values 0.977 | locus YJL154C, strain vps35, hits give low values 0.991 | locus YJL164C, strain tpk1, hits give low values 1.01 | locus YJL166W, strain qcr8, hits give low values 1.01 | locus YJL168C, strain set2, hits give low values 0.988 | locus YJL187C, strain SWE1 (second series), hits give low values 1.01 | locus YJL187C, strain SWE1, hits give low values 0.988 | locus YJR043C, strain POL32, hits give low values 1.04 | locus YJR066W, strain TOR1, hits give low values 0.915

— PubChem BioAssay AID1159580 (chemical genetic matrix, 2015)
